Bioassay records from PubChem.
In the library only some 5.4% were active in any assay of this set; here they are far more common.
APOBEC3G inh = APOBEC3G DNA deaminase inhibitors, primary screen, biochemical, fluorescence, single-stranded DNA substrate, uHTS; recombinant A3G, ssDNA deamination FAM/TAMRA fluorescence; inhibition, % at 20 µM; 330,000 compounds, 0.28% hits;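 active = inhibition of at least 40% at 20 µM, with no more than 30% in the related APOBEC3A deaminase screen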
aDG glyco act = activators of alpha-DG glycosylation, primary screen, uHTS, Pro5-aDG cells, AlphaScreen; activation, % at 10 µM; 360,000 compounds, 0.22% hits; alpha-DG glycosylation AlphaScreen (IIH6); 0% Pro5, 100% B10-LARGE cell signal;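 active = activation of at least 8% versus controls, or a plate z-score of at least 8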;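 note: Pro5 are CHO cells carrying HIG-tagged alpha-DG that lacks glycosylation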
PHOSPHO1 inh = PubChem AID 1565. Phosphoethanolamine/phosphocholine phosphatase (Homo sapiens), Q8TCT1. recombinant PHOSPHO1, absorbance phosphatase assay. inhibition, % at 13.3 µM. 290,000 compounds, 1.1% hits; in the data active = inhibition above about 60%
Target sequence (Q8TCT1 whole entry, looked up): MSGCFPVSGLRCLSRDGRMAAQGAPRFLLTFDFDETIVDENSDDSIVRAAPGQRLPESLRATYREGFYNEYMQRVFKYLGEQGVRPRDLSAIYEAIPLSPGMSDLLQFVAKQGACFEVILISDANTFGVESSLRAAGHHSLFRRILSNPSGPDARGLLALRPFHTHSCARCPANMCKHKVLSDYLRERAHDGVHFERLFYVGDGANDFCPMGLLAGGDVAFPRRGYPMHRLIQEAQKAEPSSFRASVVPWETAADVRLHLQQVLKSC
ALR inh = inhibitors of human ALR sulfhydryl oxidase, primary screen, biochemical, H2O2 detection, HRP-luminol luminescence, single point; FAD-linked sulfhydryl oxidase ALR (Homo sapiens), P55789; inhibition, % (test concentration not listed); AID 485317, 2010; 290,000 compounds, 3.8% hits; purified ALR, DTT oxidation;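 active = mean replicate inhibition above about 79%, with every replicate also reaching it, limit read from the data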
Target sequence (P55789 whole entry, looked up): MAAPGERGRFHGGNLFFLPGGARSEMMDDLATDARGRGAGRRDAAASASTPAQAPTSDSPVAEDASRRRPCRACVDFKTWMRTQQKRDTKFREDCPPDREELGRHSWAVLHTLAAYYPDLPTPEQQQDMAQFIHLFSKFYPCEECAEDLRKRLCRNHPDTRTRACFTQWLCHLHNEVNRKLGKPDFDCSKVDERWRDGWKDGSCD
A3A deaminase = APOBEC3A ssDNA deaminase inhibitors, primary screen, selectivity assay for APOBEC3G inhibitor project, biochemical, FAM/TAMRA oligo cleavage fluorescence. recombinant A3A, FAM/TAMRA ssDNA deamination fluorescence. inhibition, % at 20 µM. 330,000 compounds, 0.41% hits;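 active = at least 40% inhibition at 20 µM here, with at most 30% in a related deaminase screen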
Target sequence (P31941 whole entry, looked up): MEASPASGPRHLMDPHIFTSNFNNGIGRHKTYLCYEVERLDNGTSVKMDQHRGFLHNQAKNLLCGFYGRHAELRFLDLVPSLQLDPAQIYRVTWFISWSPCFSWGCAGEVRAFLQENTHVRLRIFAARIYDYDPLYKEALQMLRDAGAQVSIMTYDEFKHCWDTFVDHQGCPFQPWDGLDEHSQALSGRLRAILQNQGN
rCAG RNA binder = binders of r(CAG) RNA repeats, primary screen, biochemical, fluorescence | r(CAG) RNA repeat, TO-PRO-1 dye displacement fluorescence | inhibition, % at 3 µM | 370,000 compounds, 1.3% hits;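 active = inhibition above the plate cutoff, the mean of all test compounds on that plate plus 3 SD, cut at about 35% in these data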;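 note: higher means more dye released from RNA so lower well fluorescence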
Each line names hits and unclear results; the compound was inactive in the other large screens.

CC(C)[C@H](Nc1ccc(C(F)(F)F)cc1[N+](=O)[O-])C(=O)O	none
Cc1ccc(N2C(=O)CSC2c2ccccn2)cc1Cl (centres undefined)	ALR inh 99
Cc1cc(C)nc(NNC2=CC(=[N+]3CCCC3)CCC2)n1	none
CN(C)c1ccc(/C=C/c2cc[n+](C)cc2)cc1	PHOSPHO1 inh 102, ALR inh 99
S=C1NC2=C(CCC/C2=C\c2ccc(Cl)cc2)C(c2ccc(Cl)cc2)N1 (centres undefined)	PHOSPHO1 inh 92
CC(C)O/C(=N/S(=O)(=O)c1ccc(Cl)cc1)c1ccccc1	none (no result: APOBEC3G inh, PHOSPHO1 inh, ALR inh, A3A deaminase)
CCn1c(=O)n(CC)c2cc(N3CCCC3)c(NC(=O)c3ccccc3)cc21	ALR inh 97
Cc1ccc(-n2c(SCC(=O)c3ccc4ccccc4c3)nnc2-c2cccnc2)cc1	none (no result: APOBEC3G inh, aDG glyco act, PHOSPHO1 inh, ALR inh, A3A deaminase)
N#C/C(=C\c1cccnc1)C(=O)Nc1cccc2ccccc12	ALR inh 95
O=C1CNC(=O)c2cc(Cl)ccc2N1	none (no result: APOBEC3G inh, PHOSPHO1 inh, ALR inh, A3A deaminase)
CCn1c(SCC(=O)Nc2cccc(NC(C)=O)c2)nnc1-c1ccco1	none
CC(C)n1cnnc1SCC(=O)Nc1ccc(N2CCCCC2)cc1	ALR inh 98.8 (no result: PHOSPHO1 inh)
CCOc1cc(/C=C\c2[nH]c(=O)[nH]c(=O)c2[N+](=O)[O-])ccc1OC(C)CC (centres undefined)	none (no result: aDG glyco act)
Cc1[nH][nH]c(=O)c1C(c1ccc(-c2ccc(Cl)c(Cl)c2)o1)c1c(C)[nH][nH]c1=O	rCAG RNA binder 38
COc1c(-c2ccc(O)cc2)oc2cc(O)cc(O)c2c1=O	ALR inh 97.6
O=C(CN1CCOc2ccccc21)NC1CCCCCCC1	ALR inh 99 (no result: PHOSPHO1 inh)
COC(=O)c1ccc(NC(=O)CN2CCOCC2)cc1	PHOSPHO1 inh 74.0
Cc1ccc(S(=O)(=O)NCc2ccc3c(c2)OCO3)cc1	none (no result: APOBEC3G inh, aDG glyco act, PHOSPHO1 inh, ALR inh, A3A deaminase)
Cn1c(CCNC(=O)OC(C)(C)C)n[nH]c1=S	PHOSPHO1 inh 79.4, ALR inh 95.2
Cc1nc(CC(C)C)cc(C(=O)N2CCCC(Nc3ccc(C)c(C)c3)C2)n1 (centres undefined)	ALR inh inconclusive
COCCCNc1nc2ccccc2nc1NS(=O)(=O)c1ccccc1	none
COc1ccc(S[C@]2(C(=O)N3CCN(C(C)=O)CC3)CC(=O)N(C(=O)c3ccccc3)[C@@H]2c2ccc(OC)cc2)cc1	none (no result: APOBEC3G inh, aDG glyco act, PHOSPHO1 inh, ALR inh, A3A deaminase)
CN(C)CCCNC(=O)C[C@@H]1CC[C@@H]2[C@H](COc3ccc(NC(=O)c4cccc(F)c4)cc3C(=O)N2C)O1	none (no result: APOBEC3G inh, aDG glyco act, PHOSPHO1 inh, ALR inh, A3A deaminase)
COc1cc(OC)cc(-c2n[nH]c(=S)n2-c2ccc3c(c2)OCO3)c1	none (no result: ALR inh)
COc1ccc(OC)c(S(=O)(=O)Nc2cccc3c(O)cccc23)c1	ALR inh 87 (no result: PHOSPHO1 inh)
COC(=O)C1CN(Cc2cn(Cc3ccc(OC)cc3)nn2)CCS(=O)(=O)N1Cc1ccc(Cl)cc1 (centres undefined)	none (no result: APOBEC3G inh, aDG glyco act, PHOSPHO1 inh, ALR inh, A3A deaminase)
COc1ccc(OC)c(-n2c(-c3ccccc3)n[nH]c2=S)c1	PHOSPHO1 inh 102
CC(=O)NC(=S)Nc1ccc(-c2nc3ccc(C)cc3s2)cc1	none
CCc1ccc(-c2nc(CSCC(=O)NCc3ccco3)c(C)o2)cc1	none (no result: APOBEC3G inh, ALR inh, A3A deaminase)
COC(=O)Nc1ccc2c(c1)Nc1ccccc1CC2	ALR inh 97.7
O=C(Nc1cccc(S(=O)(=O)NC2=NCCCCC2)c1)c1cc(-c2ccncc2)nc2ccccc12	none
CCN(CC(=O)Nc1ccc(NC(C)=O)cc1)C(=O)/C=C/c1ccccc1	none (no result: PHOSPHO1 inh)
O=C(CN1CCOCC1)NNC(=S)Nc1ccc(Cl)cc1	none (no result: ALR inh)
Cc1cc(C)cc(C(N)=Nc2cccc(C#N)c2)c1	none
Clc1ccc(C=NN2CCCCCC2)cc1Cl	none (no result: APOBEC3G inh, PHOSPHO1 inh, ALR inh, A3A deaminase)
Cc1cc(C)nc(NS(=O)(=O)c2ccc(NC(=O)CN3C(=O)C4CC=CCC4C3=O)cc2)n1 (centres undefined)	none
COc1ccccc1NC(=O)COc1ccc(Br)cc1CNCCCN1CCOCC1	PHOSPHO1 inh 70.5
Cc1ccccc1CN1C2=NCCCN2c2ccccc21	none
CC(C)NC(=O)/C(C#N)=C/c1ccc(N(C)C)o1	ALR inh 98.4
COc1ccc(C=C2CS(=O)(=O)CC(=Cc3ccc(OC)cc3)C2=O)cc1	none (no result: APOBEC3G inh, PHOSPHO1 inh, ALR inh, A3A deaminase)
CCOC(=O)CSc1nnc(C)c(=O)[nH]1	none
CCOC(=O)C(=NCC1CCCO1)NNc1cc(Cl)ccc1Cl (centres undefined)	ALR inh 99
Cc1cccc(N2CCN(C(=O)c3cn4ccccc4n3)CC2C)c1 (centres undefined)	ALR inh 83
Cc1cc(C(=O)CSc2nnc(-c3ccccc3)n2Cc2ccc3c(c2)OCO3)c(C)n1C	PHOSPHO1 inh 95
Cc1cc(=O)[nH]c(N/N=C/c2ccccc2C(F)(F)F)n1	none
O=C(NCCCN1CCOCC1)c1ccc2c(c1)N(Cc1ccccc1)CCS2	ALR inh 99
CCCCNC(=O)OCCCN1CCC2(CCC(c3ccccc3)CC2)C1 (centres undefined)	none (no result: APOBEC3G inh, aDG glyco act, PHOSPHO1 inh, ALR inh, A3A deaminase)
Cc1cc(C)nc(NNC2=CC(=[N+]3CCCCC3)CC(C)(C)C2)n1	ALR inh 99
O=C(CS(=O)c1ccccc1[N+](=O)[O-])Oc1ccc(Br)cc1 (centres undefined)	ALR inh 78
CN1CCN(S(=O)(=O)c2cccc(C(=O)Nc3ccccc3N3CCCC3)c2)CC1	none
O=C(CSc1ccc(-c2ccco2)nn1)c1ccccc1	ALR inh 98.1
O=C(NCC1COc2ccccc2O1)c1ccc(NC(=O)c2cccc(F)c2)cc1 (centres undefined)	none (no result: APOBEC3G inh, aDG glyco act, PHOSPHO1 inh, ALR inh, A3A deaminase)
Cc1c(C)c2ccc(OC(C)C(=O)NC3CC(C)(C)NC(C)(C)C3)cc2oc1=O (centres undefined)	PHOSPHO1 inh 70
CC(C)CCn1c(=S)[nH]c2ncccc2c1=O	none (no result: APOBEC3G inh, ALR inh, A3A deaminase)
CC1=NN(C(N)=S)C(=O)C1N=Nc1ccccc1C(=O)O (centres undefined)	PHOSPHO1 inh 62
COC(=O)CCC/C=C1/SCC(NC(=O)c2ccccc2)C1=O (centres undefined)	PHOSPHO1 inh 64
CCC(Sc1nc(-c2ccccc2)c(-c2ccccc2)[nH]1)C(=O)O (centres undefined)	ALR inh 82.0
CC1=C2NC(N)=[N+](Cc3ccc4c(c3)OCO4)CC2n2c(=O)n(-c3ccccc3)c(=O)n2C1 (centres undefined)	none (no result: APOBEC3G inh, aDG glyco act, PHOSPHO1 inh, ALR inh, A3A deaminase)
CN(C)[C@@H]1CCN(c2ccc3c(c2)O[C@@H]2CCN(C2)S3(=O)=O)C1	none (no result: APOBEC3G inh, aDG glyco act, PHOSPHO1 inh, ALR inh, A3A deaminase)
COc1ccc(-c2n[nH]c(=S)o2)c(OC)c1	PHOSPHO1 inh 102.7, ALR inh 89.6
